Assay outcomes from PubChem.
Cruzain inh noDet – cruzain (T. cruzi) inhibition without detergent; P25779; purified cruzain, Z-FR-AMC fluorescence, no detergent; Potency, µM, inactives show max response, negative = inhibition, actives largely listed as inhibitors; hit rate 2.3% among 200,000; AID 1476;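 also: plate controls were enzyme without inhibitor for no effect and buffer without enzyme for full effect; nearly all actives have a fitted effect of over 40% in size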
Target sequence (P25779 123-467 limits assumed): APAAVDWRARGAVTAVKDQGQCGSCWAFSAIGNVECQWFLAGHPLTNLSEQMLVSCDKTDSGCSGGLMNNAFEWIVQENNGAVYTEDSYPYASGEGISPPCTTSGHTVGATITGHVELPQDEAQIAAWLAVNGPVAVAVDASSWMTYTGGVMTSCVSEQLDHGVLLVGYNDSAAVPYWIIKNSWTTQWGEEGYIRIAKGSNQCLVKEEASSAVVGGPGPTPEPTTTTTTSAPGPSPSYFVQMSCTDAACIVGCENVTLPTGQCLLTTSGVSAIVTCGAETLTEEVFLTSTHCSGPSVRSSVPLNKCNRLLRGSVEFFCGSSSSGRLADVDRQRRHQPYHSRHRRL
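Purified cruzain at 1.5 nM, pre-incubated 15 min with compound at room temperature in 100 mM sodium acetate pH 5.5, 5 mM DTT, 0.00005% Triton X-100. Reaction started with 2 uM Z-FR-AMC; AMC fluorescence increase over 60 s gives rate.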
Giardia FBPA inh-1 – blocks Giardia fructose-bisphosphate aldolase activity | purified Giardia FBPA | Potency, µM (highest dose often 59.6 µM), for inactives: top-dose activity, negative = inhibition, most hits filed as inhibitors | hit rate 0.71% among 290,000; also: nearly all actives have a fitted effect of over 55% in size
Target sequence (A8B2U2 whole entry, looked up): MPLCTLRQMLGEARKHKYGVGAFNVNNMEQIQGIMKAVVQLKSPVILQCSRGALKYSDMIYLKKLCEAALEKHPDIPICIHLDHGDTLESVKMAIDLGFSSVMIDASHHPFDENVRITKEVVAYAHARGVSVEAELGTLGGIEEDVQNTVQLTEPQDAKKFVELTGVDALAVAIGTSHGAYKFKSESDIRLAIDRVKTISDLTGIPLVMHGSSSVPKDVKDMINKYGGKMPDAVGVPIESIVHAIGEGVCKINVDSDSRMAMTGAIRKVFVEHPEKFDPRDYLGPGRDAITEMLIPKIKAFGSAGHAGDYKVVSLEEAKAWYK
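40 nM FBPA preincubated 10 min at RT with compound (up to 57.5 uM final), then substrate plus GAPDH/TPI/NAD/arsenate coupling and diaphorase/resazurin added. Fluorescence read after 20 min at RT, 525/598 nm.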
Cruzain Triton – cruzain (T. cruzi) inhibition with detergent. P25779. purified cruzain, Z-FR-AMC fluorescence, 0.01% Triton. Potency, µM, for inactives: max response, negative = inhibition, usual class: inhibitors. hit rate 0.43% among 200,000. AID 1478;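 also: plate controls were neutral wells for no effect and buffer without enzyme for full effect; nearly all actives have a fitted effect of over 40% in size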
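Detergent-containing arm of a paired screen for aggregation-based inhibition: 0.01% Triton X-100 present. Cruzain at 1.5 nM cleaved 2 uM Z-FR-AMC at pH 5.5 with 5 mM DTT; AMC fluorescence gain over 60 s measured activity.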
Giardia growth – Giardia lamblia growth inhibition; shares compounds with Giardia FBPA inh-1; Giardia lamblia trophozoite growth inhibition; Potency, µM (doses to about 57.5 µM), for inactives: at the top dose activity change, negative = inhibition, hits mostly inhibitors; hit rate 5% among 1,500; AID 2785;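 also: trophozoites exposed to compound for 48 h at 37 °C; nearly all actives have a fitted effect of over 70% in size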
Mammalian tox – mammalian cytotoxicity of Giardia aldolase inhibitor hits; shares compounds with Giardia FBPA inh-1; Potency, µM (series often up to 57.5 µM), without a hit: at the highest dose viability change, negative = toxicity, usual class: inhibitors; mammalian cell viability counter-screen, qHTS; hit rate 4% among 1,500;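 also: Chinese hamster ovary cells used as mammalian cytotoxicity surrogate; viability measured as cellular ATP by luminescence; compound exposure lasted 48 h before reading; nearly all actives have a fitted effect of over 60% in size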
Giardia FBPA inh-2 – confirmation of Giardia fructose-bisphosphate aldolase inhibitors; purified Giardia aldolase enzyme activity, qHTS; shares compounds with Giardia FBPA inh-1; Potency, µM (highest dose often 57.5 µM), inactives show top-dose activity change, negative = inhibition, usual class: inhibitors; hit rate 5% among 1,500; also: nearly all actives have a fitted effect of over 45% in size
Rabbit aldolase – selectivity test for Giardia aldolase inhibitors: rabbit aldolase. shares compounds with Giardia FBPA inh-1. Rabbit muscle FBPA enzyme inhibition, selectivity counter-screen. Potency, µM (doses to about 57.5 µM), without a hit: top-dose activity, negative = inhibition, actives largely listed as inhibitors. hit rate 4% among 1,500. AID 2794; also: nearly all actives have a fitted effect of over 60% in size
GAPDH counter – GAPDH inhibition flagged for Giardia aldolase hits; AID 2795; GAPDH coupling enzyme counterscreen, biochemical, qHTS; hit rate 6% among 1,500; shares compounds with Giardia FBPA inh-1; Potency, µM (doses to about 57.5 µM), for inactives: top-dose activity change, negative = inhibition, most hits filed as inhibitors; also: nearly all actives have a fitted effect of over 55% in size
Active calls of the source: *; [ ] = remark or other dose. This excerpt belongs to a sample that is enriched for hits. Calls follow the shape of the dose curve; as a rule, active = well fitted curve in the direction sought with a large enough effect; inconclusive = small, poorly fitted or top-dose-only effect, or another doubt; inactive = no such curve, though single readings can be large; an effect the other way counts as inactive or inconclusive. Unless noted, % is scaled to controls: 0 for no effect and ±100 for the full control effect; potency is read from the fitted curve at half-maximal effect.

`CCOC(=O)N1CCN(CC(=O)Nc2nnc(C(F)(F)F)s2)CC1` gave Giardia FBPA inh-1 5µM*, Giardia growth inconclusive, Mammalian tox -6%, Giardia FBPA inh-2 7%, Rabbit aldolase 6% and GAPDH counter -10%.
COc1c(C)cc(S(=O)(=O)NCCc2c(C)[nH]c3ccccc23)c(C)c1C was read as Cruzain inh noDet 0% and Cruzain Triton -14%.
`Cc1cc(C)cc(NC(=O)C2CCN(S(=O)(=O)c3cccc(-c4noc(C)n4)c3)CC2)c1` gave Cruzain inh noDet 6% and Cruzain Triton 1%.
`COC(=O)C(=O)C/C(=N/Nc1ncnc2ccccc12)c1ccc(Cl)cc1` gave Giardia FBPA inh-1 25%.
Cc1nc(NC(=O)c2ccccc2)sc1C was read as Giardia FBPA inh-1 -11%.
Screening CCCOC(=O)c1cccc(NC(=O)c2cccnc2)c1 returned Cruzain inh noDet -10%, Giardia FBPA inh-1 0% and Cruzain Triton 1%.
`CCOC(=O)c1c(NC(=O)C2c3ccccc3Oc3ccccc32)sc(C)c1C` gave Cruzain inh noDet inconclusive and Cruzain Triton -4%.
For COCCCNc1oc(/C=C/c2ccccc2)nc1C#N the results were Giardia FBPA inh-1 -7%.
`Cc1ccc(SCCN2CCN(C)CC2)cc1` gave Giardia FBPA inh-1 22µM*, Giardia growth -8%[10.4 µM], Mammalian tox -5%, Giardia FBPA inh-2 2%, Rabbit aldolase 4% and GAPDH counter 8%.
For CC(C)CNC(C(=O)Nc1ccc([N+](=O)[O-])cc1Br)c1ccccc1 (stereo not drawn) the results were Cruzain inh noDet -4%, Giardia FBPA inh-1 inconclusive and Cruzain Triton -7%.
Screening O=C1C=CC(=O)C2=C1C1c3ccccc3C2c2ccccc21 returned Cruzain inh noDet -2%, Giardia FBPA inh-1 inconclusive and Cruzain Triton 3%.
CCSS(=O)(=O)c1cccc2cccnc12 was read as Giardia FBPA inh-1 16µM*, Giardia growth -18%[10.4 µM], Mammalian tox -4%, Giardia FBPA inh-2 -10%, Rabbit aldolase inconclusive and GAPDH counter inconclusive.
COCCOC(=O)c1c(C)oc2ccc(NS(=O)(=O)c3ccc(F)cc3)cc12 was read as Giardia FBPA inh-1 -1%.
Screening COc1cc(/C=N/NC2=NS(=O)(=O)c3ccccc32)ccc1OC(C)=O returned Giardia FBPA inh-1 11µM*, Giardia growth 7%, Mammalian tox 8%, Giardia FBPA inh-2 7%, Rabbit aldolase 11% and GAPDH counter 8%.
For Cc1ccc(OCC(=O)N(Cc2ccco2)Cc2ccco2)cc1C the results were Cruzain inh noDet -9% and Cruzain Triton -5%.
CCNC(=S)N1CCNC(=O)C1CC(=O)OC (stereo not drawn) was read as Cruzain inh noDet -5%, Giardia FBPA inh-1 -7% and Cruzain Triton 7%.
Screening Cc1nnc(SCC2=C(C(=O)O)N3C(=O)C(NC(=O)C(C)n4nc(C(F)(F)F)cc4C)C3SC2)s1 (stereo not drawn) returned Giardia FBPA inh-1 6.3µM*, Giardia growth -11%, Mammalian tox -6%, Giardia FBPA inh-2 2%, Rabbit aldolase 2% and GAPDH counter 14%.
Screening CN1CCN(C(=S)NC(=O)c2ccc(Br)cc2)CC1 returned Giardia FBPA inh-1 18µM*, Giardia growth -6%, Mammalian tox -3%, Giardia FBPA inh-2 9%, Rabbit aldolase -1% and GAPDH counter 9%.
For CCOC(=O)N1CCN(Cc2ccc3ccccc3c2)CC1 the results were Giardia FBPA inh-1 25µM*, Giardia growth 9%[10.4 µM], Mammalian tox 9%, Giardia FBPA inh-2 3%, Rabbit aldolase 8% and GAPDH counter 2%.
For Cc1cccc(Oc2sc(C(=O)c3ccccc3)c(N)c2C#N)c1C the results were Cruzain inh noDet inconclusive, Giardia FBPA inh-1 5% and Cruzain Triton -6%.
For CN1CCN(C(c2cccnc2)c2ccc3cccnc3c2O)CC1 (stereo not drawn) the results were Cruzain inh noDet -4%, Giardia FBPA inh-1 inconclusive, Cruzain Triton -1%, Giardia growth -14%[38.3 µM], Mammalian tox -11%, Giardia FBPA inh-2 inconclusive, Rabbit aldolase -30% and GAPDH counter -8%.
O=C(O)C1CCc2sc3[nH]c(=S)n(-c4ccccc4)c(=O)c3c21 (stereo not drawn) was read as Giardia FBPA inh-1 20µM*, Giardia growth -6%[10.4 µM], Mammalian tox 3%, Giardia FBPA inh-2 -6%, Rabbit aldolase 5% and GAPDH counter 6%.
Screening COc1ccc(Cl)cc1NC(=O)CSC1=Nc2ccccc2C2=NC(CC(=O)NCc3ccc4c(c3)OCO4)C(=O)N12 (stereo not drawn) returned Cruzain inh noDet -5% and Cruzain Triton -11%.
Screening O=C(Nc1ccccc1F)c1cnccn1 returned Giardia FBPA inh-1 5%.
Screening Nc1cc(Cl)c([N+](=O)[O-])cc1O returned Cruzain inh noDet -3% and Cruzain Triton -3%.
`Nc1nc(C(=O)O)c(N=Nc2ccccc2)c(=O)[nH]1` gave Cruzain inh noDet -9% and Cruzain Triton 3%.
`O=C(COC(=O)C1CC1)Nc1ncc(C(F)(F)F)cc1Cl` gave Giardia FBPA inh-1 -1%.
`CCOCCCNC(=O)c1cc2c(s1)-c1ccccc1SC2` gave Giardia FBPA inh-1 11%.
`COc1cccc(N2CCN(Cc3ccco3)CC2)c1` gave Giardia FBPA inh-1 25µM*, Giardia growth inconclusive, Mammalian tox -11%, Giardia FBPA inh-2 -5%, Rabbit aldolase 3% and GAPDH counter 9%.
CC1=NN2C(=N)/C(=C\c3cc(C)n(-c4ccccc4)c3C)C(=O)N=C2S1 was read as Giardia FBPA inh-1 -6%.
For COc1ccc(CNCc2c(C(=O)O)c(C)n(Cc3ccc(Cl)cc3)c2C)c(OC)c1 the results were Cruzain inh noDet 2% and Cruzain Triton -2%.
